Bioassay records (PubChem BioAssay)
The entries come from a sample that favours hits as a whole.
ALOX12 inh = blocks human arachidonate 12S-lipoxygenase. AID 1671190. purified 12hLO, xylenol orange hydroperoxide absorbance. P18054. 580,000 tested, 1.1% active. Potency, µM (titrated, usually from 108 µM), for the others: at the top dose activity change, negative = inhibition, hits mostly inhibitors; note: potency is the fitted concentration of half-maximal effect
Target sequence (P18054 whole entry, looked up): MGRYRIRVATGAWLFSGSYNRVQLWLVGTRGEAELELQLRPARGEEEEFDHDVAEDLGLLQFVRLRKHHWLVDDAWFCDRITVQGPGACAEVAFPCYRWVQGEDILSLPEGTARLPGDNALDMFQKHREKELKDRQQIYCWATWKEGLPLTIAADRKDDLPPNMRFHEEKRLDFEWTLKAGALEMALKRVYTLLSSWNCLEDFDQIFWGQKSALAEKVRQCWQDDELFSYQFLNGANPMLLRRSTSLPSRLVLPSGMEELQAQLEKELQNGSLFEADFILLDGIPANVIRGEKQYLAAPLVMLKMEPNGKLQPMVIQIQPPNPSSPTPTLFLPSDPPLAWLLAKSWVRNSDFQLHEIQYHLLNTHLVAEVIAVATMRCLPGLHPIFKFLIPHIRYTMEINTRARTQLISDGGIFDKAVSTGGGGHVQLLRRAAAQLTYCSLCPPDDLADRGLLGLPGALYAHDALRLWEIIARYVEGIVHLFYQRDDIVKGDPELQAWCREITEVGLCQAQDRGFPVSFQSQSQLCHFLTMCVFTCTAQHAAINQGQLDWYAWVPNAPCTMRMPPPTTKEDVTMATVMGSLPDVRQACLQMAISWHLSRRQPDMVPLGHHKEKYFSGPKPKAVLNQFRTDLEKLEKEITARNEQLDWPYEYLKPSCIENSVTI
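Purified human 12hLO (150 nM final) in 25 mM Hepes, 0.01% Triton X-100, pH 7.0 was preincubated 15 min at room temperature with compound. Then 40 uM arachidonic acid was added, 30 min. Hydroperoxide was read by Fe-XO absorbance ratio 573/405 nm.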
IL-1B inflam inh = blocks inflammasome-driven IL-1 beta release; activity change, % at 57.5 µM; 360,000 tested, 4.7% active; THP-1 LPS/ATP IL-1B secretion, AlphaLISA, 16 h; hits give low values; AID 743279; in the data active = activity change below about -50%; inconclusive = mostly about -30% to -49%
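THP-1 cells pretreated 1 hr with compounds (up to 57.5 uM final), then stimulated with LPS (250 ng/mL final) plus ATP (1.25 mM final); secreted IL-1B measured by AlphaLISA after 16 hr, decreased signal indicating inhibition.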
HT1080 IDH1KD tx = kills HT-1080 cells with IDH1 knockdown. HT-1080 IDH1 knockdown viability, ATP luminescence, 48 h. Potency, µM (top dose mostly 46.1 µM), for the others: at the top dose activity, negative = toxicity, hits mostly cytotoxic. 360,000 tested, 2% active;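 note: potency is the fitted concentration of half-maximal effect; 0% = DMSO wells and -100% = cell-free medium wells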
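HT-1080-IDH1KD cells (IDH1 knocked down), 750/well in RPMI with 5% FBS, treated with compound 48 h at 37 degrees C. Viability by CellTiter-Glo luminescence, normalised to DMSO and no-cell wells; concentration-response curves classed.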
TDP1 cell noCPT = qHTS for Inhibitors of human tyrosyl-DNA phosphodiesterase 1 (TDP1): qHTS in cells in absence of CPT. DT40 Tdp1-/- hTDP1 cells, no CPT, ATP luminescence, 48 h. Potency, µM (highest dose often 46.2 µM), for inactives: at the highest dose activity change, negative = growth inhibition, most hits filed as inhibitors. 420,000 tested, 15% active. AID 686978, 2013; note: potency is the fitted concentration of half-maximal effect; nearly all actives have a fitted effect of over 55% in size
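No-CPT arm: Tdp1-/-;hTDP1 DT40 cells (400/well) plus compounds, incubated ≥48 hr at 37 °C. Readout CellTiter-Glo luminescence.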
DT40 TDP1 CPT = growth inhibition of DT40 Tdp1-/-;hTDP1 cells with camptothecin (screen for TDP1 inhibitors); chicken DT40 Tdp1-/-;hTDP1 cells + 20 nM CPT, ATP luminescence, 48 h; Potency, µM (series often up to 46.2 µM), inactives show top-dose activity change, negative = growth inhibition, most hits filed as inhibitors; 420,000 tested, 12% active; note: potency is the fitted concentration of half-maximal effect; nearly all actives have a fitted effect of over 55% in size
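Chicken DT40 Tdp1-/- cells complemented with human TDP1, 400 cells/well, exposed to compounds plus 20 nM camptothecin for at least 48 h at 37 C; viability read as ATP content by CellTiter-Glo luminescence.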
HT1080-NT tox = kills 2HG-producing HT-1080-NT fibrosarcoma cells; HT-1080-NT fibrosarcoma viability, CellTiter-Glo ATP luminescence, 48 h; Potency, µM (highest dose often 46.1 µM), for inactives: at the highest dose activity, negative = less viability, usual class: cytotoxic; 360,000 tested, 1.6% active; AID 686970;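 note: NT is the 2HG producing partner of a matched IDH1 knockdown line; potency is the fitted concentration of half-maximal effect; 0% = DMSO-treated cells and -100% = media-only wells without cells; nearly all actives have a fitted effect of over 55% in size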
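750 cells/well, RPMI + 5% FBS; 2 h settle, compound pin-transfer, 48 h at 37 degrees C. CellTiter-Glo 10 min RT, luminescence. Normalized to DMSO and media-only wells.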
Numbers without * were called inactive; ? = inconclusive; · = not tested or not shown; [ ] = dose if it differs, or a comment. Unless noted, calls come from the whole dose curve; as a rule, active = well fitted curve in the direction sought with a large enough effect; inconclusive = small, poorly fitted or top-dose-only effect, or another doubt; inactive = no such curve, though single readings can be large; an effect the other way counts as inactive or inconclusive. Unless noted, % is set by controls: 0 for no effect and ±100 for the full control effect.

SMILES	ALOX12 inh	IL-1B inflam inh	HT1080 IDH1KD tx	TDP1 cell noCPT	DT40 TDP1 CPT	HT1080-NT tox
COc1ccc(OCCOC(=O)Cn2cnc3c2c(=O)n(C)c(=O)n3C)cc1	21%	·	·	·	·	·
COc1ccc(-c2cccc3c2C2CC3CCN2C(=O)OCc2ccccc2)cc1 (centres undefined)	0%	-20	1%	?	?	-5%
CCOc1ccc(C(=O)NC(CC(=O)OC)c2ccc(Cl)cc2)cc1OC (centres undefined)	-12%	·	·	·	·	·
CC(=O)Nc1cc(-c2ccc(C(=O)NC3CC3)cc2)cn2c(-c3cccc(C(F)(F)F)c3)cnc12	?	-53*	16µM*	23µM*	?	?
COc1ccccc1NC(C)(C)c1nnnn1-c1ccc(OC)c(OC)c1	-25%	·	·	·	·	·
CC1=C(C(=O)Nc2ccc(C)cc2C)C(c2ccccc2)n2nc(SCC(=O)c3ccc(C)cc3)nc2N1 (centres undefined)	0%	·	·	-1%	-7%	·
CC(=O)NC(NC(=S)Nc1cccc(Br)c1)C(Cl)(Cl)Cl (centres undefined)	?	-60*	?	?	?	-24%
O=C(NCc1ccccn1)c1ccc2c(=O)n(CCc3ccccc3)c(=O)[nH]c2c1	6%	0	-10%	?	21µM*	21%
O=C(c1cc(COc2cccc3cnccc23)on1)N1CCCC(CCCO)C1 (centres undefined)	2%	?	?	0.65µM*	1.2µM*	?
COc1ccc(-c2coc3c(C(=O)NCC(C)C)cccc23)c(C)c1	-16%	-22	?	?	?	?
Clc1cccc(CNCCOc2ccccn2)c1	-42%	·	·	·	·	·
C=CCC[C@@H](Cc1ccc(F)cc1)C(=O)OC[C@@H](NC(=O)[C@@H](CC=C)CC(=O)N[C@H](CO)Cc1ccccc1)C(C)(C)C	5%	12	-20%	16µM*	23µM*	?
COc1ccc(-c2nc(CS(=O)CC(=O)NC3CCCc4ccccc43)c(C)o2)cc1OC (centres undefined)	2%[57.4 µM]	-17	0%	?	?	-1%
COCCn1c(SCC(=O)NC(=O)NC2CCCCC2)nc2ccccc2c1=O	84%	-5	-1%	15µM*	?	-3%[9.24 µM]
Cc1ccccc1-c1cc2nc(Nc3ccc(F)cc3)n(C)c(=O)c2s1	?	-15	?	23µM*	?	?
COc1ccc(Br)cc1/C=C/C(=O)Nc1ccc(C)cc1	1%	-67*	?	16µM*	16µM*	-28%
CCn1cc(C(=O)N2CCCCCCNC(=O)CC2)cn1	1%	·	·	·	·	·
Cc1nc2c3c(ncn2n1)OC1=C(C(=O)CCC1)C3c1ccco1 (centres undefined)	1%	·	·	·	·	·
Cc1ccc(NC(=O)COC(=O)CCSc2ccc(F)cc2)c(Br)c1	2%	·	·	·	·	·
O=C(NCC(c1ccco1)N1CCc2ccccc2C1)c1cccc(F)c1 (centres undefined)	?	3	9%	-19%	-12%	13%
Cc1cccc(OCCNC(=O)c2cc(C3CC3)nc3c2cnn3C(C)C)c1	11%	2	-2%	-1%	7%	-10%
COc1ccc(NC(=O)c2ccc3c(c2)N(C)CCS3)cc1	-11%	-9	-6%	?	?	7%
COc1ccc(-c2nc3c(c(SCC(=O)Nc4cc(C)cc(C)c4)n2)Cc2c(CO)cnc(C)c2O3)cc1	-24%	·	·	-12%	-4%	·
O=C(NC1=C(NC2CCS(=O)(=O)C2)C(=O)c2ccccc2C1=O)c1ccccc1 (centres undefined)	?	-93*	18µM*	2.3µM*	2.1µM*	15µM*
CC(=O)NCC(=O)N1CCCC2(COc3ccccc3[S+](=O)([O-])N2)C1 (centres undefined)	4%[6.33 µM]	·	·	·	·	·
SMILES	ALOX12 inh	IL-1B inflam inh	HT1080 IDH1KD tx	TDP1 cell noCPT	DT40 TDP1 CPT	HT1080-NT tox
CSc1ccc(CCNC(=O)c2cc3n(n2)CCCN(Cc2ccc(C)cc2)C3=O)cc1	4%	·	·	?	5.8µM*	·
CCN(CC)S(=O)(=O)c1cccc(-c2nnc(SCCOc3ccccc3C)o2)c1	6%	-7	-10%	?	?	-6%
O=C(COc1ccc2cc(Br)ccc2c1)N1CCOCC1	63%	-13	4%	?	15µM*	0%[9.24 µM]
Cc1occc1-c1nnc(SCC(=O)Nc2ccc3c(c2)OC2(CCCCC2)O3)o1	8%	·	·	·	·	·
Cc1ccc(CNc2ccc3c(c2)ncn3C(C)C)cc1	31%	?	4%	13µM*	12µM*	2%
COc1cccc(-c2ncc3ccccc3c2COC(=O)N2CCCCC2)c1	-12%	-1	-7%	16µM*	?	2%
CS(=O)(=O)c1nc(S(=O)(=O)c2ccc(Cl)cc2)c(N2CCC(C(N)=O)CC2)s1	-3%	-79*	2%	?	?	19%
Clc1ccc(CN2C3=NCCCN3c3ccccc32)cc1	4%	-29	-27%	21µM*	26µM*	?
CCN(c1ccc(OC)cc1)S(=O)(=O)N1CCCC(C(=O)NCc2cccc(C)c2)C1 (centres undefined)	24%	0	-7%	?	?	-3%
CCn1cc(C(=O)OCC(=O)N2C(C)CCCC2C)c(=O)c2ccc(C)nc21 (centres undefined)	1%	16	3%	-3%	-18%	-2%
COc1cc2c(cc1OC)CN(C(=O)COC(=O)c1cccnc1Nc1ccccc1F)CC2	-11%	·	·	·	·	·
COc1ccc2c(C(=O)CCl)c[nH]c2c1	0%	-15	?	3.3µM*	2.6µM*	?
